# Screening data (PubChem BioAssay)
# U2OS ROS induce: cancer cell ROS induction | U2OS ROS induction, H2DCF-DA fluorescence | ROS induction (% of piperlongumine), % at 10 µM | hit rate 2% among 46,000; in the data active = ROS induction above about 79%, passing the limit was not always enough;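 note: 0% = DMSO vehicle median and 100% = reference compound median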
# YB-1 expression: YB-1 expression inhibition. hit rate 0.37% among 30,000. AID 434959. delta delta Cp (YB-1 minus CDIP) (concentration not given with the values). U2OS, qRT-PCR YB-1 vs CDIP delta delta Cp, 16 h; stronger effect = higher value; zero = DMSO, each unit about twofold;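 active = delta delta Cp rounded down to an integer at or above 3, about 3 SD of DMSO wells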;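 note: higher means less YB-1 transcript or more CDIP transcript relative to DMSO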
# Active calls of the source: *; nt = no result given. Shown are actives, neighbours in structure and some others; about 2.1% of the full set was active somewhere.
SMILES,U2OS ROS induce,YB-1 expression
OCCCNc1ncnc2scc(-c3ccccc3)c12,2,nt
C[C@H]1CN([C@@H](C)CO)C(=O)c2cccc(NC(=O)c3ccc(-c4nccs4)cc3)c2O[C@H]1CN(C)Cc1ccc(Oc2ccccc2)cc1,38,0.19
COc1cc2c(cc1OC)CN(C(=O)[C@@H]1[C@H]3C(=O)O[C@H](c4ccccc4)[C@H](c4ccccc4)N3[C@H](c3ccccc3OCCO)[C@@]13C(=O)Nc1ccc(C#CCNC(N)=O)cc13)CC2,18,0.11
O=C1N(CCS(=O)(=O)c2ccccc2)Cc2ccccc2[C@@H]2OC(c3ccc(OCCCO)cc3)=N[C@]12Cc1ccccc1,387*,-0.33
COCCOC(=O)N1C(=O)[C@@]2(c3ccccc31)[C@H](C(=O)NC[C@H](O)c1ccccc1)[C@H]1C(=O)O[C@H](c3ccccc3)[C@H](c3ccccc3)N1[C@@H]2c1ccc(OCCO)cc1,84*,0.33
COc1cc(O)c2c(=O)c(-c3ccc(O)cc3)coc2c1,16,3*
COc1ccc(NC(=O)Nc2cc(F)cc(F)c2)cc1OC1CCCC1,-3,nt
CC(=O)OCC1=C[C@@H](O)[C@@H]2C=CO[C@@H](OC3OC(CO)C(O)C(O)C3O)[C@H]12 (stereo partly specified),-10,2.3
CCOC(=O)c1c(CC(C)C)csc1NC(=O)c1ccccc1OC(C)=O,7,nt
COc1ccc(/C=C2\SC(=S)N(CCCC(=O)O)C2=O)cc1OC,138*,-0.31
COC(=O)C1=C(C)NC(=O)NC1c1ccccc1OCC(=O)Nc1ccc(C)cc1 (stereo unspecified),0,nt
C[C@@H]1CN([C@@H](C)CO)C(=O)Cc2cc(NC(=O)NC3CCCCC3)ccc2O[C@@H]1CN(C)Cc1ccc(-c2ccccc2)cc1,14,-0.2
O=C1N(CCS(=O)(=O)c2ccccc2)Cc2ccccc2C[C@]12N=C(c1ccc(OCCCO)cc1)O[C@@H]2c1ccccc1,99*,0.42
C[C@H](CO)N1C[C@H](C)[C@H](CN(C)C(=O)NC2CCCC2)Oc2ncc(-c3cccc(C(F)(F)F)c3)cc2C1=O,122*,-0.28
C[C@@H]1CN([C@@H](C)CO)C(=O)c2cccc(NC(=O)CCCCCC(=O)Nc3ccccc3N)c2O[C@H]1CN(C)Cc1ccc(Oc2ccccc2)cc1,133*,-0.27
NC(=O)[C@H]1[C@@H]2C(=O)O[C@@H](c3ccccc3)[C@@H](c3ccccc3)N2[C@@H](c2ccc(OCCO)cc2)[C@]12C(=O)Nc1ccc(C#CC3=CCCCC3)cc12,28,0.072
C[C@H](CO)N1C[C@H](C)[C@H](CN(C)Cc2ccc(-c3ccccc3)cc2)Oc2ccc(NS(=O)(=O)c3cccs3)cc2CC1=O,78*,0.013
C[C@H]1CN([C@@H](C)CO)C(=O)Cc2cc(NC(=O)c3ccncc3)ccc2O[C@@H]1CN(C)S(=O)(=O)c1ccc(Cl)cc1,24,0.15
O=c1n(CCCN2CCN(c3cccc(Cl)c3)CC2)nc2ccccn12,-1,-0.52
CCS(=O)CCSc1nc(-c2ccc(C)cc2)cc(-c2ccccc2)c1C#N (stereo unspecified),-8,nt
C[C@@H]1CN([C@@H](C)CO)C(=O)Cc2cc(NS(=O)(=O)c3ccccc3)ccc2O[C@@H]1CN(C)C(=O)Nc1cccc2ccccc12,-3,0.44
C=C1C(=O)O[C@H]2C1CCC(C)=C1C(=O)C=C(C)[C@@]12O (stereo partly specified),69,0.18
Nc1cc(C(F)(F)F)ccc1Sc1nc2ccccc2s1,2,nt
COC(=O)c1ccccc1NC(=O)COc1ccc([N+](=O)[O-])c(C)c1,138*,nt
CC(O)(CC(=O)O)CC(=O)OCC1OC(Oc2c(-c3ccc(O)cc3)oc3cc(O)cc(O)c3c2=O)C(O)C(O)C1O (stereo unspecified),-8,-0.14
SMILES,U2OS ROS induce,YB-1 expression
CC1CC(=O)N(c2cc(C(F)(F)F)cc(C(F)(F)F)c2)C1=O (stereo unspecified),-11,nt
C[C@H]1CN([C@@H](C)CO)C(=O)Cc2cc(NS(=O)(=O)c3cn(C)cn3)ccc2O[C@H]1CN(C)C(=O)Nc1cccc2ccccc12,121*,-0.54
Cc1ccccc1OCC(=O)Nc1ccc(NC(=O)c2cccs2)cc1,6,nt
O=C(CSc1n[nH]c(-c2ccccc2)n1)Nc1sc2c(c1C(=O)Nc1ccccc1)CCCC2,-12,nt
C=CCN1C(=O)[C@]2(O[C@H](CCO)[C@@H]([Si](C)(C)c3ccc(OC)cc3)[C@@H]2C)c2cc(N3CCC3=O)ccc21,21,-0.096
Cc1noc(C)c1S(=O)(=O)Nc1ccc2c(c1)C(=O)N([C@H](C)CO)C[C@H](C)[C@@H](CN(C)S(=O)(=O)c1ccc(F)cc1)OCCCC[C@@H](C)O2,126*,-0.037
C[C@@H]1CCCCO[C@H](CN(C)S(C)(=O)=O)[C@@H](C)CN([C@H](C)CO)C(=O)c2cc(NC(=O)Cc3ccccc3)ccc2O1,5,0.014
CCCCN1Cc2c(n(CC(=O)c3ccc(OC)cc3)c3cc(-c4ccccc4)nn3c2=O)C1=O,170*,nt
Cc1noc(C)c1S(=O)(=O)N(C)C[C@H]1OCCCC[C@@H](C)Oc2ccc(NS(=O)(=O)c3ccc(Cl)cc3)cc2C(=O)N([C@H](C)CO)C[C@@H]1C,110*,0.53
C=C1C(=O)O[C@H]2[C@H]1[C@@H](OC(=O)/C(C)=C/C)C(OC(C)=O)/C(C(=O)OC)=C\CC[C@@]1(C)O[C@H]21 (stereo partly specified),32,-0.27
Cc1nn(Cc2ccc(Br)cc2)c(C)c1NC(=O)Cn1nc(C(F)(F)F)c2c1CCCCC2,1,nt
COC(=O)COc1cccc(NC(=O)c2ccc(-c3ccccc3)cc2)c1,84*,nt
Cc1ccc2c(c1)c1nc3ccccc3nc1n2CCN1CCOCC1,78*,nt
CC1CCc2sc3ncnc(NCCN4CCOCC4)c3c2C1 (stereo unspecified),80*,nt
N#Cc1ccc(CSc2nc3ncccc3c(=O)n2Cc2ccccc2)cc1,14,nt
C[C@H]1CN([C@@H](C)CO)C(=O)Cc2cc(NC(=O)Nc3cccc4ccccc34)ccc2O[C@@H]1CN(C)Cc1ccc(-c2ccccc2)cc1,132*,0.64
CSc1nnc2c(n1)OC(C1CC=C(C)CC1)Nc1ccccc1-2 (stereo unspecified),103*,-0.086
C[C@@H]1CN([C@@H](C)CO)C(=O)Cc2cc(NC(=O)NC3CCCCC3)ccc2O[C@@H]1CN(C)Cc1ccccc1,28,0.27
O=C(O)CCc1ccc(-c2ccc(Cl)cc2)n1-c1ccc(C(=O)O)cc1,4,nt
C[C@H]1CN([C@@H](C)CO)C(=O)c2cc(NC(=O)NC3CCCCC3)ccc2O[C@@H]1CN(C)Cc1ccc(-c2ccccc2)cc1,137*,-0.71
O=C(COc1ccccc1)NCc1nc2ccccc2n1Cc1ccc(Cl)cc1,-4,nt
C[C@@H]1CN([C@@H](C)CO)C(=O)c2cc(NC(=O)NC3CCCCC3)ccc2O[C@H]1CN(C)Cc1ccc(Oc2ccccc2)cc1,50,-0.13
CC1=C(CO)C(=O)OC([C@@H](C)C2CC[C@H]3C4C[C@H]5O[C@]56[C@@H](O)C=CC(=O)[C@]6(C)C4CC[C@]23C)C1 (stereo partly specified),138*,0.67
CCc1nc(N2CCCCC2)c(C#N)c2c1CCCC2,-1,nt
C[C@@H]1CCCCO[C@H](CN(C)S(=O)(=O)c2ccccc2)[C@@H](C)CN([C@H](C)CO)C(=O)c2cc(NC(=O)c3ccccc3)ccc2O1,19,0.13
SMILES,U2OS ROS induce,YB-1 expression
CCCNC(=O)Cn1ncc2c3ccccc3n(Cc3ccccc3)c2c1=O,-4,nt
CCOc1cccc2c1Oc1nc(-c3ccccc3)nc(SCC(=O)N(CC)CC)c1C2,35,nt
CCC(C)CC(C)/C=C\C1OC2=C(C(=O)OC2(C)O)C(O)C1O (stereo unspecified),-6,0.94
CN1C(=O)/C(=C(/C#N)C(N)=O)c2ccccc21,-12,nt
COc1ccc2c(c1)OC/C(=C\c1ccc(OC)c(O)c1)C2=O,70,-0.055
COc1ccc(-c2c(C#N)c(SCC(=O)c3ccccc3)nc3c2C(=O)CC(C)(C)C3)cc1,138*,nt
CCOc1cc(C(=O)Nc2cc(Cl)ccc2OC)cc(OCC)c1OCC,9,nt
Cc1ccc(S(=O)(=O)Nc2ccc3c(c2)C(=O)N([C@H](C)CO)C[C@H](C)[C@@H](CN(C)Cc2ccc4c(c2)OCO4)OCCCC[C@@H](C)O3)cc1,95*,-0.24
O=C(Nc1ccc(Br)cc1)c1ccc2nsnc2c1,-11,nt
